NOMO-1 viab: STK33 inhibitor candidate reducing NOMO-1 cell viability; NOMO-1 AML viability, CellTiter-Glo luminescence, 72 h; inhibition, % (test concentration not listed); 37,000 tested, 7.5% active; in the data active = inhibition above about 80%
PD-1 reversal: reversal of PD-1 mediated T-cell inhibition; activation, % (test concentration not listed); 29,000 tested, under 10 active; AID 2316; primary human CD4 T cells, PD-L1 beads, CellTiter-Glo 96 h; call rule not given here
Hedgehog inh: blocks Sonic Hedgehog signaling. Shh-LIGHT2 Gli-luciferase reporter, 30 h. inhibition, % (no concentration beside the values). 22,000 tested, 2.1% active;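 active = mean inhibition across valid replicates above about 65%, limit read from the data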;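 note: pathway switched on by Shh-conditioned medium diluted 1 in 25 in low serum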
MITF inhib: blocks MITF activity | TRPM1 promoter luciferase, luminescence, 24 h | inhibition, % (test concentration not listed) | 37,000 tested, 0.28% active; in the data active = inhibition above about 85%;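 note: human melanocyte line stably carrying TRPM1 promoter luciferase reporter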
Numbers stand for hits; - = inactive; . = no result shown. The list is not random: actives were taken first. Their share in the collection is about 7.9%.

SMILES	NOMO-1 viab	PD-1 reversal	Hedgehog inh	MITF inhib
Cc1onc(-c2ccccc2)c1C(=O)NC1C(=O)N2[C@@H]1SC(C)(C)[C@@H]2C(=O)O (stereo not given in full)	-	.	-	-
CCOc1ccc(C2(C)CC(C)(C)Nc3ccccc32)cc1 (stereo not given)	113.6	-	-	-
COc1ccc(NC(=O)Nc2ccc3c(c2)C(=O)N([C@@H](C)CO)C[C@H](C)[C@H](CN(C)Cc2ccc(C(=O)Nc4ccccc4N)cc2)O3)cc1	-	-	.	-
COc1ccc(NC(=O)Nc2cccc3c2O[C@H](CN(C)Cc2ccccc2)[C@@H](C)CN([C@@H](C)CO)C3=O)cc1	-	-	-	-
CCc1ccc(OCC(=O)Nc2cccc(-c3nc4cc(Cl)ccc4o3)c2C)cc1	-	-	.	-
C=C(C)C(=O)O[C@H]1[C@H]2C(=C)C(=O)O[C@@H]2C[C@@H](C)[C@@H]2O[C@@H]2C(=O)[C@](C)(O)[C@@H]1OC(=O)C(=C)C	119.1	-	99.8	-
CC(C)(C)c1cn2c3ccccc3nc2n1CCCN1CCCCC1	-	-	.	-
COc1cc(CC2COC(c3ccc(O)c(OC)c3)C2COC2OC(CO)C(O)C(O)C2O)ccc1O (stereo not given)	.	.	-	.

From PubChem BioAssay
